Bioassay records: PubChem BioAssay, The Scripps Research Institute Molecular Screening Center
DAX1 inh-1 = NR0B1 (DAX1) inhibition; P51843; HEK293 Gal4-DAX1 luciferase reporter, luminescence; AID 504766; inhibition, % at 6.75 µM; actives 0.99% (n = 340,000);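 active = inhibition above the mean over all tested compounds plus 3 SD, cut at about 4.2% in these data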;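 note: inhibition shows as a rise in luminescence from relieved DAX1 repression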
Target sequence (P51843 207-470 limits assumed): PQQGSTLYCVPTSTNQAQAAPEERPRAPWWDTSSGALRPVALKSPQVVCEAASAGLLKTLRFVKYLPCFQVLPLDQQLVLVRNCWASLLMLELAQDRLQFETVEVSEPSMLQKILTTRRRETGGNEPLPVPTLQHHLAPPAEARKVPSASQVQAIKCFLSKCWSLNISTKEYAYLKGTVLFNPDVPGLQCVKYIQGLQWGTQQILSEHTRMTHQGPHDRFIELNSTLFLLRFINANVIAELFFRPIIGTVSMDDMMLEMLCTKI
hcDAF-12 act = activates DAF-12 receptor from parasite H. contortus; HEK293 hcDAF-12 lit1-tk-luc reporter, luminescence; 0% DMSO, 100% Δ7-dafachronic acid; activation, % at 6.8 µM; actives 1.4% (n = 370,000); AID 652067;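 active = activation above the mean of all tested compounds plus 3 SD, cut at about 5.5% in these data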
DAX1 inh-2 = DAX1 (NR0B1) inhibition, primary screen; HEK293T StAR-luciferase reporter, SF-1/DAX-1 repression relief; inhibition, % at 6.8 µM; actives 1.1% (n = 370,000);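 active = inhibition above the mean over all tested compounds plus 3 SD, cut at about 3.6% in these data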;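 note: higher inhibition means more luminescence from relief of DAX-1 repression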
ssDAF12 agonist = S. stercoralis DAF-12 activation, primary screen. HEK293 ssDAF-12/GRIP1 lit1-tk-luc reporter, luminescence; % of 3 µM dafachronic acid response. activation, % at 6.8 µM. actives 1% (n = 370,000). AID 652126;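 active = activation above the mean over all tested compounds plus 3 SD, cut at about 0.9% in these data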
hgDAF-12 ag = activates the H. glycines DAF-12 receptor ligand-binding domain | HEK293 GAL4-hgDAF12 UAS-luciferase reporter, agonist luminescence; normalized to butyrate control | activation, % at 6.8 µM | actives 1.8% (n = 370,000);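 active = activation above a cutoff set at the mean of all screened compounds plus 3 SD, cut at about 10% in these data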
Large screens that a line does not name were inactive. A selection: hits, their analogues and other compounds. The true share with any hit is near 4.1%.

O=C(Cc1ccccc1Cl)Nc1nc2ccccc2[nH]1	hcDAF-12 act 6.0
c1ccc(-c2ccc(-c3nc(-c4ccncc4)no3)cc2)cc1	none
CCc1csc(N2[C@H](CN(CCOC)S(=O)(=O)c3ccccc3[N+](=O)[O-])[C@H](c3ccccc3)[C@@H]2CO)n1	none (no result: DAX1 inh-1)
Cc1cccc(C(=O)Nc2ccccc2SCC(=O)Nc2ccc(C)c(Cl)c2)c1	hcDAF-12 act 6.5
Fc1ccc(C2CC(c3ccco3)=Nc3ccccc3S2)cc1 (stereo not drawn)	DAX1 inh-1 7.0
O=C(Cc1ccccc1[N+](=O)[O-])NCc1ccc(Cl)cc1	ssDAF12 agonist 1.2
O=c1cc(-c2ccccc2)oc2cccc(O)c12	DAX1 inh-1 4.9
Clc1ccc(-c2nnc(CCc3ccccc3)o2)c(Cl)c1	hcDAF-12 act 5.8
O=C(Nc1ccc(NC(=O)c2ccccc2O)cc1)Nc1ccc(F)cc1F	ssDAF12 agonist 1.6
CC(CNc1nc2ccc(Cl)cc2n2cnnc12)c1ccccc1 (stereo not drawn)	DAX1 inh-1 5.5
Clc1nc2ccccc2cc1-c1nnn(-c2ccccc2)n1	hcDAF-12 act 6.4
COc1cccc(C(=O)NCCSc2ccc(C)cc2)c1	none
C/C(=N\NC(=O)c1ccccc1C)c1ccc(NC(=O)c2cccs2)cc1	hgDAF-12 ag 12
CN=C1S/C(=C/c2cc(C)n(Cc3ccccc3)c2C)C(=O)N1C	none (no result: DAX1 inh-1, DAX1 inh-2)
O=C(Cc1ccccc1)NCC1COc2ccccc2O1 (stereo not drawn)	none
C#CCN1C(C(=O)OC)CN(CCCCCC)CCS1(=O)=O (stereo not drawn)	none (no result: DAX1 inh-1)
COC(=O)c1ccc(NC(=O)Nc2ccccc2C)cc1	hgDAF-12 ag 11.9
Oc1ccc(-c2nnc(SCC3CCCCC3)o2)cc1	hgDAF-12 ag 10.6
Cc1ccc(CNC(=O)COc2ccc(S(=O)(=O)N3CCCC3)cc2)cc1	none
CCCOC(=O)c1ccc(NC(=O)COC)cc1	none
C[C@]12C(=O)N(c3ccccc3)C(=O)N1[C@@H]1c3ccccc3OC[C@@H]1[C@H]2c1ccccc1	none
CC(=O)c1cccc(NC(=O)C2CCCC2)c1	none
CC(=O)Nc1ccc(S(=O)(=O)NCC(=O)Nc2ccc3c(c2)OCO3)cc1	ssDAF12 agonist 2.1
Nc1ccccc1NC(=O)c1ccccc1N	none
CCC[C@H]1[C@@H](N(C)Cc2cccs2)CC[C@@]23CCCN2C(=O)CCC[C@@H]13	none (no result: DAX1 inh-1, DAX1 inh-2)
CC(C)C(=O)Nc1nnc(COc2ccc(Cl)cc2)s1	none
CC(C)CC(=O)Nc1ccc(S(=O)(=O)Nc2nccs2)cc1	none
O=C(Nc1nc(-c2ccc3c(c2)OCO3)cs1)C1CC1	hgDAF-12 ag 11.1
COc1cc(C=Cc2nnc3c4ccccc4cnn23)cc(OC)c1OC	none
O=C(Nc1sc2c(c1C(=O)O)CCCC2)c1ccc(F)cc1	none
C/C(N)=C(/C#N)C(=O)CSc1nnnn1-c1ccccc1	none
CC(C)C(=O)Nc1cccc(NC(=S)NC(=O)c2cccs2)c1	DAX1 inh-2 4.1
CC(C)[C@@H](CO)N(Cc1cn(Cc2ccccc2)nn1)S(=O)(=O)c1ccccc1Br	none (no result: DAX1 inh-1)
CN1CCC(N2CCN(C3CN(C4CCCCC4)S(=O)(=O)C3)CC2)CC1 (stereo not drawn)	none (no result: DAX1 inh-1)
Nc1nnc(-c2ccccc2F)s1	none (no result: DAX1 inh-1)
Cc1ccc2c(c1)sc1nc(=O)n(-c3ccccc3)c(=O)n12	hgDAF-12 ag 11.7
COC(=O)c1ccc2c(=O)n(CCCCCC(=O)NC3CCCCC3)c(=O)[nH]c2c1	hcDAF-12 act 5.8 (no result: DAX1 inh-1)
O=C(Nc1cccc(F)c1)/C(=C\c1ccco1)NC(=O)c1cccs1	none
CC(=O)c1ccc(NS(=O)(=O)c2cccc(C)c2)cc1	hgDAF-12 ag 12
C[C@H]1COc2cccc(N3CCSCC3)c2S(=O)(=O)N1C	none (no result: DAX1 inh-1)
CCN(CC)C(=S)SCC(=O)Nc1ccc(F)cc1	none
ClCc1cc2ccccc2nc1Cl	none
O=C(c1c(F)cccc1F)N1CCC(Oc2cccnc2)CC1	none (no result: DAX1 inh-1)
O=C(COC(=O)c1ccc2c(c1)OCCO2)Nc1ccc(F)cc1F	none
O=C(NCCCc1ccccc1)C1CCN(S(=O)(=O)c2ccc(F)cc2)CC1	none
CCc1cccc(NC(=O)C2CCN(S(=O)(=O)c3ccc4c(c3)NC(=O)CO4)CC2)c1	none
CCN(CC)C(=S)SCC(=O)c1ccccc1	hgDAF-12 ag 11
CC(C)NC(=S)NC(c1ccccc1)(c1ccccc1)c1ccccc1	none
O=c1c2ccccc2nc2sc3ccccc3n12	none
CCOC(=O)c1ccc(N=Cc2nc(-c3ccccc3)oc2OC(C)=O)cc1	none
CCOC(=O)/C(N=Nc1sc(C(=O)OC)c(C)c1C(=O)OCC)=C(\O)CCl	none
CC1(C)CC(=O)C=C(c2ccc(COC(=O)c3ccccc3)cc2)C1=O	DAX1 inh-2 3.9, hgDAF-12 ag 11
NS(=O)(=O)c1ccc(CCNC(=S)NC2CCCC2)cc1	none
COc1ccc(C(=O)NCCS(=O)(=O)N2CCCC2)cc1	hcDAF-12 act 6.1
Cc1ccc(-n2nc3ccc(N)cc3n2)cc1C	hcDAF-12 act 5.8
CC(C)(C)Nc1nc(Cl)nc(Nc2ccccc2)n1	hgDAF-12 ag 11
Cc1ccc(N2C(=O)N(CC(=O)Nc3ccc(C)cc3[N+](=O)[O-])C(=O)C2C)cc1 (stereo not drawn)	DAX1 inh-2 3.6
Cc1ccc(NC(=O)c2ccc(OC(=O)COc3ccc(Cl)c(C)c3)cc2)cc1	hgDAF-12 ag 13
CCc1cccc2c(=O)c(C(=O)N3CCCCCC3)c[nH]c12	none
O=C(Nc1nc2ccsc2c(=O)s1)c1ccc(Cl)cc1	DAX1 inh-1 5.8, ssDAF12 agonist 0.9
O=C(Nc1cc(-c2ccccc2)[nH]n1)c1ccccc1F	hgDAF-12 ag 12 (no result: DAX1 inh-1)
Oc1cc(-c2ccc(N3CCCCC3)nc2)cc2cccnc12	DAX1 inh-1 5.6 (no result: hcDAF-12 act, DAX1 inh-2, ssDAF12 agonist, hgDAF-12 ag)
N#C[C@H]1C(O)C(O)c2ccccc2N1C(=O)c1ccccc1 (stereo partly drawn)	DAX1 inh-1 4.3
O=C(Oc1cc2oc(=O)c3c(c2cc1Cl)CCCC3)c1ccco1	DAX1 inh-1 4.7
COc1ccc(-c2c(Cc3ccccc3)nc(NC(=O)c3ccccc3)n2Cc2ccc(OC)cc2OC)cc1	none (no result: DAX1 inh-1)
O=C(NCc1ccncc1)c1ccc2nc(Cc3ccccc3F)oc2c1	none
CCc1c(C)c2ccc(OCC(=O)NCC3CCC(C(=O)O)CC3)c(C)c2oc1=O (stereo not drawn)	hgDAF-12 ag 11.4
Cc1cc(NS(=O)(=O)c2ccc(NC(=O)c3ccc(Cl)nc3)cc2)nc(C)n1	none
